{"source": "paper PMC3795721", "about": "“Screening for Protein-DNA Interactions by Automatable DNA-Protein Interaction ELISA”", "data": [{"target": "AT4G31550 (Arabidopsis thaliana, UniProt Q9SV15 228-325)", "sequence (Q9SV15 228-325)": "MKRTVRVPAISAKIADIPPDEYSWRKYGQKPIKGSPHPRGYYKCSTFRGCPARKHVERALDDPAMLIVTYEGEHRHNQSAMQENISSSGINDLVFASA", "experiment": "DPI-ELISA; DPI-ELISA, streptavidin 384-well plate, 1-2 pmol biotinylated dsDNA per well, crude native E. coli extract, anti-His detection; buffer as in Brand et al. [46],; high values mean tight binding", "conditions": "tags: C-terminal His (pET-DEST42); label: 5' biotin on forward strand; dsDNA, one strand shown", "units": {"binding signal": "absorbance"}, "values": [{"sequence": "AAAAAATATTCGCCGGTAGCCACGCTAAAA", "binding signal": "0.565 ± 0.12"}, {"sequence": "AAAAAATCCACGACTCAGCAGCTCTTAAAA", "binding signal": "0.68 ± 0.0707"}, {"sequence": "AAAAAATGTCGGCTGTTAGGATATCGAAAA", "binding signal": "0.625 ± 0.0495"}, {"sequence": "AAAAAATATTCCGCTTTTGGCTGAATAAAA", "binding signal": "0.635 ± 0.0636"}, {"sequence": "AAAAAATTCACTTTTACCTTTGTGTTAAAA", "binding signal": "0.555 ± 0.0919"}, {"sequence": "AAAAAATATGTTTTCGCTTTATTCTTAAAA", "binding signal": "0.52 ± 0.099"}, {"sequence": "AAAAAAAGTGGCCGCTAGTCAACTCAAAAA", "binding signal": "3.46 ± 0.389"}, {"sequence": "AAAAAATTCTTAGTTAGATTCACCTCAAAA", "binding signal": "0.575 ± 0.134"}, {"sequence": "AAAAAAACTCAACTAGTGAACCACCAAAA", "binding signal": "0.625 ± 0.0636"}, {"sequence": "AAAAAACCGCTTACATTGCGTTGTCGAAAA", "binding signal": "0.605 ± 0.0495"}, {"sequence": "AAAAAACTGACCGTCAGCGCCCACGCAAAA", "binding signal": "1.45 ± 0.424"}, {"sequence": "AAAAAACGGTCGCGATCGTTAATGATAAAA", "binding signal": "0.75 ± 0.17"}, {"sequence": "AAAAAAACGGGTTGTGAATGTGGAAGAAAA", "binding signal": "0.575 ± 0.148"}, {"sequence": "AAAAAACGGGATTCGAAACTTTTTGTAAAA", "binding signal": "0.54 ± 0.099"}, {"sequence": "AAAAAAATGATTTGCAGATCTCCGAGAAAA", "binding signal": "0.935 ± 0.488"}, {"sequence": "AAAAAACGCCGGACAATCAGGCGCTCAAAA", "binding signal": "0.625 ± 0.177"}, {"sequence": "AAAAAACGTGCGCGTGCATGTCATCGAAAA", "binding signal": "0.665 ± 0.0919"}, {"sequence": "AAAAAATGGTCGTCGTACTCGTGGTCAAAA", "binding signal": "2.96 ± 0.424"}, {"sequence": "AAAAAATGGTACTCAGAGTTATAGACAAAA", "binding signal": "0.66 ± 0.141"}, {"sequence": "AAAAAAGCTCCCGTCTCTTAGTTCTAAAAA", "binding signal": "0.695 ± 0.12"}, {"sequence": "AAAAAATTTGTTCGGGCTCATAACTGAAAA", "binding signal": "0.595 ± 0.148"}, {"sequence": "AAAAAAGCGTAAGCCTTGACAGTCGTAAAA", "binding signal": "0.725 ± 0.106"}, {"sequence": "AAAAAAAGTCTGCGGCTGCAGGGCGGAAAA", "binding signal": "1.91 ± 0.368"}, {"sequence": "AAAAAACACGCCATTGACACTGGTAAAAAA", "binding signal": "1.67 ± 0.219"}, {"sequence": "AAAAAAAAGCGTTACATCATATGGAAAAAA", "binding signal": "0.56 ± 0.0566"}, {"sequence": "AAAAAAATGGTGCCGCTGAGCAAATTAAAA", "binding signal": "0.555 ± 0.12"}, {"sequence": "AAAAAATTCGTTTTTCGTCTTTCATTAAAA", "binding signal": "0.7 ± 0.156"}, {"sequence": "AAAAAAACCTCTTTATTCTCGATTGTAAAA", "binding signal": "0.585 ± 0.0495"}, {"sequence": "AAAAAATTTGCTCTTTTGGTTTTCACAAAA", "binding signal": "0.64 ± 0.0707"}, {"sequence": "AAAAAATTTTGTGGTGTTTCGCCACCAAAA", "binding signal": "0.715 ± 0.0495"}, {"sequence": "AAAAAATATCATTGTTACCGTTGCTAAAAA", "binding signal": "0.465 ± 0.12"}, {"sequence": "AAAAAAATTACGCGGGATCGCCAAAA", "binding signal": "0.6 ± 0.0566"}, {"sequence": "AAAAAAGGGCGAGCGCTGGATCCACAAAA", "binding signal": "0.505 ± 0.106"}, {"sequence": "AAAAAAAGTTCGCGGATTTCGGCCATAAAA", "binding signal": "0.685 ± 0.148"}, {"sequence": "AAAAAATATGGCACTCGCCGCACATCAAAA", "binding signal": "0.755 ± 0.191"}, {"sequence": "AAAAAATTCCCAGCGTATCCGACCCGAAAA", "binding signal": "0.535 ± 0.0778"}, {"sequence": "AAAAAAACTCTAGGTCAATATTATTCAAAA", "binding signal": "3.11 ± 0.636"}, {"sequence": "AAAAAAGCTAGTCGATTCGGCTTAGAAAAA", "binding signal": "0.68 ± 0.17"}]}]}
